# According to PubChem BioAssay AID652115 (Broad Institute, 2013):
# In all, about 330,000 compounds went through this assay and about 3,800 (1.2%) were called active. The list comes from a sample in which actives are over-represented; it also holds similar structures and randomly drawn compounds. Unmarked numbers belong to inactive results. No stated cut-off is given here; in the data, active means inhibition above about 15%; inconclusive means no clear call, values can overlap the other calls; inactive means below that.
# Target: NAD-dependent protein deacylase sirtuin-5, mitochondrial (Homo sapiens) (UniProt Q9NXA8)
# Experiment: SIRT5 desuccinylase inhibitors, primary screen, biochemical, fluorescence imaging, single point, set 5 (AID 652115)
# Details: Purified SirT5, succinyl-peptide AMC, trypsin-coupled fluorescence; at 15 µM; hits give high values
# Chain of NAD-dependent protein deacylase sirtuin-5, mitochondrial (Homo sapiens) (Q9NXA8 whole entry, looked up): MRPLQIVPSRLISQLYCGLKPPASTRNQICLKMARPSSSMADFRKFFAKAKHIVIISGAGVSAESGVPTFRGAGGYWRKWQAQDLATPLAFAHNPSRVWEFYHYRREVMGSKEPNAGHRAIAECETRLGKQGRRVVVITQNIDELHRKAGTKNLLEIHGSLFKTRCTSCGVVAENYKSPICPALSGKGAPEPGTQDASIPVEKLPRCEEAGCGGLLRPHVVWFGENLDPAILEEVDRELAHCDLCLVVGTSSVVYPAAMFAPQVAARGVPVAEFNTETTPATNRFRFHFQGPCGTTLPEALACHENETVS
row,Structure (SMILES),inhibition
1,C[C@@H]1CN([C@H](C)CO)S(=O)(=O)c2ccc(/C=C/c3ccccc3)cc2O[C@@H]1CN(C)Cc1ccccc1,23.2% (active)
2,N#C[C@H]1[C@H](c2ccc(-c3cccc(F)c3)cc2)[C@@H](CO)N1C(=O)NC1CCCC1,3.71%
3,O=C(C[C@H]1CC[C@@H]2[C@H](COC[C@H](O)CN2S(=O)(=O)c2ccc(Cl)cc2)O1)N[C@@H]1CCN(Cc2ccccc2)C1,0.669%
4,C[C@@H]1CN([C@@H](C)CO)C(=O)Cc2cc(NS(=O)(=O)c3cccs3)ccc2O[C@@H]1CN(C)C(=O)Nc1ccc(C(F)(F)F)cc1,3.48%
5,COc1ccc(S(=O)(=O)Nc2ccc3c(c2)C(=O)N([C@@H](C)CO)C[C@H](C)[C@@H](CN(C)S(=O)(=O)c2ccc(F)cc2)OCCCC[C@H](C)O3)cc1,3.5%
6,O=C(O)c1ccccc1/C=N/Nc1ccc(S(=O)(=O)Nc2ccc(Cl)cc2)cc1[N+](=O)[O-],10.8%
7,C[C@H](CO)N1C[C@H](C)[C@H](CN(C)C(=O)c2ccccn2)Oc2ncc(-c3ccccc3F)cc2C1=O,0.464%
8,O=C(C[C@H]1CC[C@H]2[C@@H](COC[C@@H](O)CN2C(=O)Nc2ccc(C(F)(F)F)cc2)O1)NC1Cc2ccccc2C1,-1.39%
9,COc1ccccc1-n1c(SCC(=O)Nc2cccc(C(=O)O)c2)nnc1-c1ccccc1O,3.18%
10,Cc1ccc(N2CC(C(=O)Nc3ccc(S(=O)(=O)N4CCCC4)cc3)CC2=O)cc1C (stereo not given),-0.84%
11,C[C@H](CO)N1C[C@H](C)[C@H](CN(C)Cc2ccc(C(F)(F)F)cc2)Oc2ccc(NS(C)(=O)=O)cc2C1=O,21.5% (active)
12,C[C@H](NC(=O)C[C@@H]1CC[C@H](NC(=O)CN2CCOCC2)[C@H](CO)O1)c1ccccc1,-3.17%
13,COc1ccc(CCNS(=O)(=O)c2ccc(F)cc2)cc1OC,-1.59%
14,COc1ccc(Cl)cc1NC(=O)CN(C)Cc1ccc(OC)c(OC)c1,-4.51%
15,CCCCNC(=O)C[C@@H]1C[C@@]2(C(=O)OCC)CCC=C2N(Cc2ccco2)C1=O,4.42%
16,C[C@@H]1CN([C@H](C)CO)S(=O)(=O)c2ccc(C#CCN(C)C)cc2O[C@H]1CN(C)C(=O)CC1CC1,2.43%
17,COc1ccc(CN(C)C[C@@H]2OCCCC[C@H](C)Oc3ccc(NS(=O)(=O)c4ccc(F)cc4)cc3C(=O)N([C@H](C)CO)C[C@H]2C)cc1,-3.51%
18,Cc1ccccc1S(=O)(=O)N[C@H]1CC[C@@H](CCn2cc(Cc3ccccc3)nn2)O[C@H]1CO,31.4% (active)
19,CO[C@@H]1CN(C)C(=O)c2cc(NC(=O)c3ccno3)ccc2OC[C@@H](C)N(S(C)(=O)=O)C[C@@H]1C,0.416%
20,COc1ccc2c3c(n(C)c2c1)[C@H](CO)N(C)CC31CN(S(=O)(=O)c2cccc(C)c2)C1,4.2%
21,O=C1NN(c2ccccc2)C(=O)/C1=C/c1ccc(-c2cccc(C(=O)O)c2)o1,8.67%
22,COCC(=O)N(C)C[C@H]1Oc2cc(C#C[C@@H](C)O)ccc2S(=O)(=O)N([C@H](C)CO)C[C@H]1C,-5.34%
23,COC(=O)COc1cccc2c(=O)n(CC(=O)NCCc3ccc(OC)c(OC)c3)ccc12,15.1% (active)

row,Structure (SMILES),inhibition
1,C[C@@H](O)C#Cc1cnc2c(c1)C(=O)N([C@@H](C)CO)C[C@H](C)[C@H](CN(C)Cc1cncnc1)O2,8.12%
2,CCOc1ccc(/C=C2\SC(=S)N(NC(=O)c3ccncc3)C2=O)cc1OC,-1.31%
3,O=C(Nc1nnc(C2CC2)s1)c1ccccn1,23.4% (active)
4,C[C@H]1CCCCO[C@H](CN(C)C(=O)Nc2ccccc2)[C@@H](C)CN([C@@H](C)CO)C(=O)c2cc(NC(=O)Nc3ccc4c(c3)OCO4)ccc2O1,11.6%
5,Cc1ccc(S(=O)(=O)N(C)C[C@@H]2Oc3cc(C4=CCCC4)ccc3S(=O)(=O)N([C@@H](C)CO)C[C@@H]2C)cc1,8.8%
6,Cc1cc(C)c2[nH]c(=O)c(CN(Cc3ccccc3)C(=S)NCCCN(C)C)cc2c1,-6.33%
7,C[C@@H]1CN([C@H](C)CO)C(=O)c2cc(NS(=O)(=O)c3cccs3)ccc2O[C@@H](C)CCCCO[C@H]1CN(C)Cc1ccc(C(F)(F)F)cc1,13.1%
8,COCCNC(=O)C[C@H]1C[C@H]2c3cc(NS(C)(=O)=O)ccc3O[C@H]2[C@H](CO)O1,-4.62%
9,COCC(=O)N1CC2(C1)[C@@H](c1ccc(-c3cccc(F)c3)cc1)[C@@H](CO)N2C(=O)COC,-1.31%
10,O=S(=O)(Cc1ccccc1)c1nc2ccccc2n1Cc1ccccn1,21.7% (active)
11,NC(=O)c1ccc(NC(=O)COC(=O)c2c3c(nc4ccccc24)/C(=C\c2ccc4c(c2)OCO4)CCC3)cc1,-2.29%
12,CCCN1[C@H](C(=O)N[C@H](C)c2ccccc2)[C@@H](CO)[C@@H]2Cn3c(ccc(-c4ccccc4)c3=O)[C@@H]21,-2.75%
13,N#C[C@@H]1[C@@H](c2ccccc2C2=CCCC2)[C@H](CO)N1C(=O)NC1CCCC1,1.76%
14,CCCN1C[C@@H](C)[C@@H](OC)CN(C)C(=O)c2cc(NC(=O)NC3CCCCC3)ccc2OC[C@H]1C,0.947%
15,CCCNC(=O)C[C@H]1CC[C@@H]2[C@H](COC[C@H](O)CN2CC2CCCCC2)O1,-1.9%
16,O=C(Nc1ccc(C(F)(F)F)cc1)N[C@@H]1CC[C@H](CC(=O)N2CCCCC2)O[C@H]1CO,-2.54%
17,C#CCOc1ccc(/C=C2/C(=O)NN(c3ccccc3)C2=O)cc1OC,98.1% (active)
18,Cc1ccc(NC(=O)Cn2c(C)csc2=O)cc1,4.07%
19,C[C@@H]1CN([C@@H](C)CO)C(=O)c2cc(-c3cncnc3)cnc2O[C@H]1CN(C)Cc1cncnc1,4.33%
20,COc1ccc(CN(C)C[C@H]2Oc3c(NS(=O)(=O)c4ccccc4)cccc3C(=O)N([C@@H](C)CO)C[C@H]2C)cc1,26.9% (active)
21,O=C(C[C@@H]1CC[C@@H](NS(=O)(=O)c2ccc(F)cc2)[C@H](CO)O1)NCc1ccc(Cl)c(Cl)c1,-7.51%
22,CO[C@H]1CN(C)C(=O)c2ccc(NC(=O)CC(F)(F)F)cc2OC[C@@H](C)N(C(=O)c2ccccc2F)C[C@@H]1C,4.25%
